The text below walks through data of PubChem BioAssay (EPA / NIEHS).

Assay [1] has as its target Cellular tumor antigen p53 (Homo sapiens) (UniProt P04637). The assay is described as follows: TOX21_p53_BLA_p2_ratio: Tox21 HCT-116 p53 Agonism Beta-lactamase Assay, Ratio, Phase 2 (AID 2283592). The method in brief:
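First, HCT116 reporter cells settle for 5 h at 37C. Next, DMSO compound solutions are pinned in (217-fold dilution) and left 16 h. Finally, CCF4-AM substrate is loaded 2 h at room temperature and the 460/530 nm ratio read.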

Assay [2] has the same target. Put plainly: TOX21_p53_BLA_p3_ratio: Tox21 HCT-116 p53 Agonism Beta-lactamase Assay, Ratio, Phase 3 (AID 2283596). The method in brief: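 Cells were seeded at 4000/well, rested 5 h at 37C, then dosed with DMSO compound solutions (217-fold dilution) for 16 h. CCF4-AM substrate was loaded for 2 h at room temperature, and the 460/530 nm emission ratio was fitted for gain of signal versus DMSO.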

A short description of assay [3]: TOX21_p53_BLA_p4_viability: Viability Assessment in the Tox21 HCT-116 p53 Agonism Beta-lactamase Assay, Phase 4 (AID 2283597).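 Also: hits lower the luminescence signal meaning cytotoxicity.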 The method in brief:
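4000 HCT116 cells per well; 5 h attachment; compounds from DMSO, 217-fold dilution; 16 h at 37C. Then CCF4-AM, 2 h RT, followed by CellTiter-Glo, 30 min RT, luminescence. Decrease = cytotoxicity.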

The target in assay [4] is Cellular tumor antigen p53 (Homo sapiens) (UniProt P04637). Put plainly: TOX21_p53_BLA_p5_ratio: Tox21 HCT-116 p53 Agonism Beta-lactamase Assay, Ratio, Phase 5 (AID 2283599). The method in brief:
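HCT-116 cells carrying a p53-inducible beta-lactamase reporter were seeded at 4000 cells/well and dosed after 5 h with compound in DMSO (217-fold dilution). After 16 h at 37C, CCF4-AM substrate was added for 2 h, and the 460/530 nm emission ratio was scored as gain-of-signal versus DMSO.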

Assay [5] has the same target. Put plainly: TOX21_p53_BLA_p4_ratio: Tox21 HCT-116 p53 Agonism Beta-lactamase Assay, Ratio, Phase 4 (AID 2283601). The method in brief:
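HCT116 cells carrying an inducible beta-lactamase reporter were plated at 4000 cells/well, rested 5 h, then exposed to compounds in DMSO (217-fold dilution) for 16 h at 37C. CCF4-AM substrate was loaded 2 h at room temperature; 460/530 nm emission ratio scored gain-of-signal versus DMSO.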

Assay [6] is described as follows: TOX21_p53_BLA_p2_viability: Viability Assessment in the Tox21 HCT-116 p53 Agonism Beta-lactamase Assay, Phase 2 (AID 2283591).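 Also: actives lower the ATP signal meaning cytotoxicity.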 In a few lines:
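HCT-116 p53-bla cells (4000/well) rested 5 h at 37C, then received compounds in DMSO (217-fold dilution) for 16 h at 37C, 5% CO2. After the CCF4 read, CellTiter-Glo was added; ATP luminescence was read after 30 min at room temperature.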

Assay [7] in a line: TOX21_p53_BLA_p3_viability: Viability Assessment in the Tox21 HCT-116 p53 Agonism Beta-lactamase Assay, Phase 3 (AID 2283593).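 Also: cells exposed to compound for 16 h before reading.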 In a few lines:
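HCT-116 cells (4000/well) rested 5 h at 37C, then got DMSO compounds by pin tool (217-fold dilution) for 16 h at 37C, 5% CO2. After the bla read, CellTiter-Glo was added and luminescence read at 30 min, room temperature.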

Assay [8] can be described thus: TOX21_p53_BLA_p5_viability: Viability Assessment in the Tox21 HCT-116 p53 Agonism Beta-lactamase Assay, Phase 5 (AID 2283600). The method in brief:
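Decreased CellTiter-Glo luminescence denotes lost viability. Exposure: 16 h at 37C, 5% CO2, with compounds from DMSO stocks diluted 217-fold in wells of 4000 cells.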

Assay [9] can be described thus: ATG_XTT_Cytotoxicity: Cytotoxicity Assessment in the Attagene TRANS-FACTORIAL HepG2 Assay (AID 2283584). The method in brief:
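HepG2 cells transiently transfected with GAL4-UAS multiple reporter units, dosed 24 h; cytotoxicity read by XTT as loss of signal versus DMSO baseline.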

Several values for one entry are separate records, joined by “and”; a condition that tells them apart may be missing. Identical values can stand only once. Records with an inconclusive call do not appear. More than one record can exist for a structure, and the calls need not agree. Activity calls are given as the source filed them. The calls were made as follows: active = hit-call score of the fitted dose curve at least 0.9, where 1 is the maximum; inconclusive = response in the unintended direction; inactive = score below 0.9.

Cellular tumor antigen p53 (Homo sapiens), sequence (P04637 whole entry, looked up): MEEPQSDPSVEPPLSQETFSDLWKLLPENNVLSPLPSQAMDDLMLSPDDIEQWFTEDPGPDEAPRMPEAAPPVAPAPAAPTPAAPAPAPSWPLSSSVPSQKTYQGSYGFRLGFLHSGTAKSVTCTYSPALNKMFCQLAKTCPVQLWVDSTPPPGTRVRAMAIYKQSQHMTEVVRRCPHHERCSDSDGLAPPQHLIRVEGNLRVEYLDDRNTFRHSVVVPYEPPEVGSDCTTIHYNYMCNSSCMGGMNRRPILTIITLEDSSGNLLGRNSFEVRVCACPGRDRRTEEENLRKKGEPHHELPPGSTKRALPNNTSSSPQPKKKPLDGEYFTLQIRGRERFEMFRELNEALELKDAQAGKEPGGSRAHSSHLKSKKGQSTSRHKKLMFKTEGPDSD

As to `CCOP(OCC)OCC`, the result in assay [1], in assay [2], in assay [3], in [4] and in [5] was inactive.
As to `CC(C)c1ccc(CO)cc1`, the compound was classed as inactive in [6], in assay [1], in [7], in assay [2], in [3] and in assay [4]. Further, the compound was classed as inactive in assay [8] and in [5].
Regarding `O=C(NCO)NCO`, the compound was classed as inactive in assay [9], in [2], in [3], in assay [8] and in [5].
`[O-][Cl+2]([O-])O`: the outcome in [9], in assay [1], in [7], in [2], in assay [3] and in assay [4] was inactive. Also, the compound was called inactive in assay [8] and in assay [5].
For the compound `CCCCP(CCCC)CCCC`, the result in assay [6], in [1], in assay [7], in assay [2], in assay [3] and in assay [8] was inactive. Also, the result in assay [5] was inactive.
On to `Nc1cccc2ccccc12`, for which the compound was called inactive in [9], in [6], in assay [2], in [3], in assay [4] and in assay [5].
As for `CC(=O)C(Cl)C(=O)N(C)C` (stereo unspecified), the result in assay [9], in [1], in [2], in assay [3], in assay [4] and in [8] was inactive. Moreover, the result in assay [5] was inactive.
With `Nc1ccc(N=Nc2ccc(-c3ccc(N=Nc4c(S(=O)(=O)O)cc5cc(S(=O)(=O)O)c(N=Nc6ccccc6)c(O)c5c4N)cc3)cc2)c(N)c1`, the outcome in assay [1], in assay [7], in [2], in [3], in [4] and in assay [5] was inactive.
`OCc1ccco1`: the result in [9], in assay [1], in assay [7], in assay [2], in assay [8] and in [5] was inactive.
As to `c1ccc(N=NNc2ccccc2)cc1`, the outcome in assay [6], in assay [1], in [7], in assay [2], in assay [3] and in assay [4] was inactive. In addition, the outcome in [8] and in assay [5] was inactive.
For the compound `COP(=S)(OC)Oc1cc(Cl)c(Br)cc1Cl`, the result in assay [6], in assay [7], in assay [3] and in assay [4] was inactive. Further, the concentration at half-maximal activity (AC50) in assay [1] was 70.1 µM (active); in [2], 46.8 µM (active); in [5], 79.6 µM (active).
On to `Cl/C=C/Cl`, for which the call in assay [9], in assay [1], in [7], in [2], in assay [8] and in assay [5] was inactive.
For `c1cc[c]([Hg][c]2ccccc2)cc1`, the compound was called inactive in [6], in assay [2] and in assay [4]. Also, the concentration at half-maximal activity (AC50) in [1] was 15.2 µM (active); in assay [3], 79.3 µM (active).
In the case of `CCC[CH2][Sn]([Cl])([Cl])[Cl]`, the compound was called inactive in assay [6], in assay [1], in assay [2], in assay [4], in [8] and in assay [5].
Turning to `CCCCCCCCCCCCCCCC[n+]1ccccc1`, the half-maximal activity concentration (AC50) was 48.8 µM (active) and 69.6 µM (active) in assay [6]; 36.1 µM (active) and 53.2 µM (active) in [2]; 66.5 µM (active) [middle of 4 runs] in assay [3]; 71.7 µM (active) [middle of 4 runs] in assay [4]; 67.7 µM (active) [middle of 4 runs] in assay [5]. In addition, the result in [6] and in assay [2] was inactive.
Turning to `NC(=O)CF`, the compound was classed as inactive in [6], in [1], in [2] and in [3].
With `NNC(=S)NN`, the compound was called inactive in assay [6], in assay [1], in [2], in assay [3], in assay [4] and in assay [5].
With `COc1ccc(C(O)(c2cncnc2)C2CC2)cc1` (stereo unspecified), the result in assay [2] and in [5] was inactive.
As for `O=[N+]([O-])c1ccc2c3c(cccc13)CC2`, the compound was classed as inactive in assay [9], in [1], in assay [2], in [4] and in assay [5].
Consider `COP(=S)(OC)Oc1c(Cl)cc(C)cc1Cl`, for which the result in assay [6], in assay [1], in assay [2], in assay [3], in assay [4] and in assay [5] was inactive.
`N#CN=C(N)N`: the compound was called inactive in assay [6], in assay [1], in assay [2], in assay [3], in assay [4] and in assay [8]. Further, the outcome in assay [5] was inactive.
Take `CCOP(=O)(CN(CCO)CCO)OCC`: the compound was called inactive in [9], in assay [1] and in [3].
Consider `COC(=O)Cc1ccccc1`, for which the outcome in [9], in assay [2] and in assay [5] was inactive.
Take `CC(C)OC(=S)S`: the compound was classed as inactive in assay [6], in assay [1], in assay [2], in assay [3], in [4] and in assay [8].
Regarding `COP(=S)(OC)Oc1ccc(Sc2ccc(OP(=S)(OC)OC)cc2)cc1`, the outcome in assay [6], in [1], in assay [7], in [2], in assay [3] and in [4] was inactive. Besides, the result in [5] was inactive.
On to `NN=C(N)N`, for which the result in [1], in assay [2], in assay [4] and in [5] was inactive.
Consider `ClCc1cccnc1`, for which the result in [6], in [1], in [2], in assay [4] and in assay [8] was inactive.
Take `ClCCBr`: the call in assay [6], in [1], in [7], in assay [2], in assay [3] and in [4] was inactive. Moreover, the result in [8] and in assay [5] was inactive.
`C=C(C)C#N`: the compound was called inactive in [9], in assay [1], in assay [7], in assay [2], in [3] and in assay [4]. Moreover, the result in assay [5] was inactive.
As to `O=C(OC1CCCCC1)c1ccccc1C(=O)OC1CCCCC1`, the outcome in assay [6], in assay [1], in assay [3] and in [4] was inactive.
Take `OCC(O)CCl` (stereo unspecified): the outcome in assay [1], in assay [7], in assay [2], in assay [3], in assay [4] and in [8] was inactive. Further, the outcome in assay [5] was inactive.
In the case of `COc1cc(OC)nc(NC(=O)NS(=O)(=O)c2ncccc2C(=O)N(C)C)n1`, the outcome in [1], in assay [2], in assay [3], in [4] and in assay [5] was inactive.
On to `O=P(O)(O)CN(CP(=O)(O)O)CP(=O)(O)O`, for which the result in assay [9], in [6], in assay [2] and in [5] was inactive.
As for `O=C(Cc1ccccc1)c1ccccc1`, the compound was called inactive in assay [6], in assay [1], in assay [2], in assay [4] and in assay [5].
On to `P.[In]`, for which the call in [6], in [2], in [3], in [4], in [8] and in assay [5] was inactive.
